Source: PubChem BioAssay (Tox21)
Inconclusive results are not listed. Calls of active or inactive are those of the source. Calls follow the shape of the dose curve; as a rule, active = well fitted activation curve with a large enough effect in the repeat runs; inconclusive = weak or mixed curves; inactive = no such curve, though single readings can be large or run the other way.

These molecules were tested against Nuclear receptor subfamily 1 group I member 2 (Homo sapiens) (UniProt O75469) (assay: Human pregnane X receptor (PXR) small molecule agonists, qHTS assay (AID 1346982; also: nearly all actives have a fitted effect of over 35% in size)). Conditions: PXR-Luc HepG2, CYP3A4 luciferase reporter, 24 h; series mostly up to 92.4 µM; activation: at the top concentration.
Source text: National Center for Advancing Translational Sciences [NCATS]
NIH Chemical Genomics Center [NCGC]
U.S. Environmental Protection Agency [EPA]
National Institutes of Environmental Health Sciences [NIEHS]
National Toxicology Program [NTP]
The human pregnane X receptor (hPXR) regulates the expression of several drug metabolizing enzymes and induction of these proteins is a major mechanism for developing drug resistance in cancer. One such key enzyme catalyzing the drug metabolism is cytochrome P450 3A4 (CYP3A4). Changes in CYP3A4 expression affect drug metabolism, thereby reducing the therapeutic efficacy and altering toxicological response to a drug and which finally causes adverse drug interaction. To screen Tox21 libraries for compounds that activate hPXR-mediated CYP3A4 gene expression, PXR-Luc HepG2 cells were used.
PXR-Luc HepG2 cells were dispensed at 2,000 per well in 5uL of assay medium containing 5% charcoal-stripped FBS into white solid bottom 1536-well plates (Corning Life Sciences, Corning, NY) using a Multidrop Combi (Thermo Scientific, Waltham, MA) dispenser. The assay plates were incubated at 37 C and 5% CO2 for 5hr, and then 23nL of compounds dissolved in DMSO and positive control were transferred using a Pintool station (Wako, San Diego, CA). The assay plates were incubated at 37C and 5% CO2 for 24hr. For luciferase read, 4uL of ONE-Glo reagent (Promega Corporation, Madison, WI) was added to each well of the assay plates using Flying Reagent Dispenser (FRD, Aurora Discovery, San Diego, CA) and incubated the assay plates at room temperature for 30min. The luminescence signal was quantified using a ViewLux plate reader (Perkin Elmer, Shelton, CT).
% is scaled to controls: 0 for no effect and ±100 for the full control effect; potency is read from the fitted curve at half-maximal effect.

Chain of Nuclear receptor subfamily 1 group I member 2 (Homo sapiens) (O75469 whole entry, looked up): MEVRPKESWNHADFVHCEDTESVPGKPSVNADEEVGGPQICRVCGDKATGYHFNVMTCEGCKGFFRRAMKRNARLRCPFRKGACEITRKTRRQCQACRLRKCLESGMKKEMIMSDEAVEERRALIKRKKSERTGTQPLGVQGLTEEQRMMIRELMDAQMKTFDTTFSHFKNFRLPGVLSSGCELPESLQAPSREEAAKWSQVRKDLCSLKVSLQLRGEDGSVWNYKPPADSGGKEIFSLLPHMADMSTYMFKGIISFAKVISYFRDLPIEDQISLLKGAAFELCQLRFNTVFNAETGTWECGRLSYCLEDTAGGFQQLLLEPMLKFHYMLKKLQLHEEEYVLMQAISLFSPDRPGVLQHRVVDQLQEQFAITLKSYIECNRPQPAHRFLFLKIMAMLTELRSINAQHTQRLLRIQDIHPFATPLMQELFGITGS

Row | Compound | Potency | activation
1 | O=C1NCN(c2ccccc2)C12CCN(CCCOc1ccc(F)cc1)CC2 | 5.96 µM (active) | 
2 | CCOP(=O)(OCC)O/C(=C/Cl)c1ccc(Cl)cc1Cl | 4.86 µM (active) | 
3 | OCCCBr |  | -24.7% (inactive)
4 | CCOS(C)(=O)=O |  | 26.1% (inactive)
5 | CCCCCCCCOC(=O)c1ccc(C(=O)OCCCCCCCC)c(C(=O)OCCCCCCCC)c1 |  | -1.01% (inactive)
6 | CC[C@H]1C[C@H]2[C@@H]3CCC4=CC(=O)CC[C@@H]4[C@H]3CC[C@]2(C)[C@H]1O | 9.44 µM (active) | 
7 | COCC(C)N(C(=O)CCl)c1c(C)csc1C (stereo not given) |  | 6.37% (inactive)
8 | C=CC(=O)OCC(C)C | 48.2 µM (active) | 
9 | CN1[C@@H]2CC[C@H]1CC(OC(=O)c1cc(Cl)cc(Cl)c1)C2 (stereo not given in full) |  | -2.19% [at 42.5 µM] (inactive)
10 | C=CC(=O)OCC(C)O (stereo not given) |  | -22.2% (inactive)
11 | O=C(OC1CCCCC1)c1ccccc1C(=O)OC1CCCCC1 | 5.74 µM (active) | 
12 | CCCCNP(N)(N)=S |  | 17.7% (inactive)
13 | CN(N=O)c1ccc([N+](=O)[O-])cc1 |  | 20.6% (inactive)
14 | CN1C(=O)C(O)N=C(c2ccccc2)c2cc(Cl)ccc21 (stereo not given) | 28.3 µM (active) | 
15 | CC(Cl)C(C)Cl (stereo not given) |  | 1.73% (inactive)
16 | Cl/C=C\C[N+]12CN3CN(CN(C3)C1)C2 |  | -7.53% (inactive)
17 | NCC(CC(=O)O)c1ccc(Cl)cc1 (stereo not given) |  | -6.38% [at 0.349 µM] (inactive)
18 | O=[N+]([O-])c1ccccc1CCl | 0.0039 µM (active) | 
19 | CC1(C)CCC(Cc2ccc(Cl)cc2)C1(O)Cn1cncn1 (stereo not given) | 9.69 µM (active) | 
20 | CCOP(=S)(OCC)Oc1cc(Cl)c(Br)cc1Cl | 61.1 µM (active) | 

Row | Compound | Potency | activation
21 | CN1C[C@H](CNC(=O)OCc2ccccc2)C[C@@H]2c3cccc4c3c(cn4C)C[C@H]21 |  | 7.64% [at 42.5 µM] (inactive)
22 | O=C1C(=O)c2cccc3cccc1c23 | 54.4 µM (active) | 
23 | CCCCN=C=O |  | 17.2% (inactive)
24 | Cc1cc(=O)[nH]o1 |  | -9.34% (inactive)
25 | ClCCCCBr |  | 3.19% (inactive)
26 | C=CC(=O)OCCCCO |  | -21.6% (inactive)
27 | O=C(NCc1cccnc1)Nc1ccc([N+](=O)[O-])cc1 |  | 26.9% (inactive)
28 | O=C(O)c1ccccc1C(=O)Nc1cccc2ccccc12 | 38.6 µM (active) | 
29 | CCCN(CCCl)c1c([N+](=O)[O-])cc(C(F)(F)F)cc1[N+](=O)[O-] | 21.7 µM (active) | 
30 | Cn1sc(Cl)cc1=O |  | -4.6% (inactive)
31 | Cc1ccc(N)cc1C | 49 µM (active) | 
32 | Nc1nc(N)nc(N)n1 |  | 8.88% (inactive)
33 | N#Cc1ccc(Cl)cc1 |  | 4.54% (inactive)
34 | CC(C)=CCOc1c2occc2cc2ccc(=O)oc12 |  | 17.3% [at 42.5 µM] (inactive)
35 | COc1nn(C(=O)NS(=O)(=O)c2ccccc2OC(F)(F)F)c(=O)n1C |  | 7.57% (inactive)
36 | CCCCCCC#N |  | -52% (inactive)
37 | O=S(=O)(Cl)c1ccccc1 |  | 2.14% (inactive)
38 | COP(=S)(OC)Oc1ccc([N+](=O)[O-])cc1Cl |  | 18.1% (inactive)
39 | C=CC[C@]1(O)CC[C@H]2[C@@H]3CCC4=CC(=O)CCC4=C3C=C[C@@]21C |  | 17.9% [at 42.5 µM] (inactive)
40 | ClP(Cl)(Cl)(Cl)Cl |  | -0.0773% (inactive)
